# Target: T1, ETV7 (Homo sapiens, UniProt Q9Y603 1-341)
# T1 sequence: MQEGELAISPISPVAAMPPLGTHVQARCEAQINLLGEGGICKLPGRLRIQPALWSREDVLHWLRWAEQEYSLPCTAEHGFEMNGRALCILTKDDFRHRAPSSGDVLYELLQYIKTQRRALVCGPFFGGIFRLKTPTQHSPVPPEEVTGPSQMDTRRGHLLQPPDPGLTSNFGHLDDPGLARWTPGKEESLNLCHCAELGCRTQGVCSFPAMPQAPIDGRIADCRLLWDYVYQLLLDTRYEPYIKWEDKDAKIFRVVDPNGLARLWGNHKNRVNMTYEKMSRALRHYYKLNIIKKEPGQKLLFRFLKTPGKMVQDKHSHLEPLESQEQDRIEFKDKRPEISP
# Assay: DAPPL (digital affinity profiling via proximity ligation, sequencing); 10 mM Tris-HCl pH 7.5, 50 mM NaCl, 1 mM DTT, 4% glycerol, room temperature, 30 min; GST-TFs on glutathione beads, 16-mer random dsDNA library, 0.1% formaldehyde crosslink after washing; high values mean tight binding
# Conditions: protein: recombinant; tags: N-terminal GST; dsDNA, one strand shown
# Procedure, shortened: (§1)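 Binding signal is defined as a hexamer's read frequency for one factor over its frequency for the tag-only sample. To obtain reads, GST-fused human transcription factors were expressed in yeast, captured on glutathione beads, barcoded with DNA and pooled with that sample. Pools met 200 nmole of a 16-mer random double-stranded DNA library in Tris/NaCl/DTT/glycerol buffer for 30 min at room temperature before washing, 0.1% formaldehyde crosslinking, proximity ligation (BsaI/T4 ligase, 1 h, 37 °C), PCR and Illumina NextSeq500 sequencing.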
row,Sequence,binding signal
1,TGGACC,"1.03 fold enrichment (6-mer frequency, TF over GST control)"
2,TGCTGC,"1.1 fold enrichment (6-mer frequency, TF over GST control)"
3,CGGCCT,"1.23 fold enrichment (6-mer frequency, TF over GST control)"
4,TTGGTC,"1.18 fold enrichment (6-mer frequency, TF over GST control)"
5,TTGCCG,"1.22 fold enrichment (6-mer frequency, TF over GST control)"
6,AGCAAC,"1.1 fold enrichment (6-mer frequency, TF over GST control)"
7,AAAGCG,"1.11 fold enrichment (6-mer frequency, TF over GST control)"
8,CCGATG,"1.1 fold enrichment (6-mer frequency, TF over GST control)"
9,GCGCGC,"1.05 fold enrichment (6-mer frequency, TF over GST control)"
10,CGCCCG,"1.08 fold enrichment (6-mer frequency, TF over GST control)"
11,GTCCCA,"1.13 fold enrichment (6-mer frequency, TF over GST control)"
12,TGGTGC,"1.07 fold enrichment (6-mer frequency, TF over GST control)"
13,ACATGG,"1.08 fold enrichment (6-mer frequency, TF over GST control)"
14,GTCTTG,"1.19 fold enrichment (6-mer frequency, TF over GST control)"
15,TGCCAA,"1.01 fold enrichment (6-mer frequency, TF over GST control)"
16,GCTGCC,"1.04 fold enrichment (6-mer frequency, TF over GST control)"
17,CCGCTG,"1.16 fold enrichment (6-mer frequency, TF over GST control)"
18,ACGTTG,"1.1 fold enrichment (6-mer frequency, TF over GST control)"
19,CCATGC,"1.1 fold enrichment (6-mer frequency, TF over GST control)"
20,AAGGGT,"1.1 fold enrichment (6-mer frequency, TF over GST control)"
21,CATCGC,"1.11 fold enrichment (6-mer frequency, TF over GST control)"
22,AAGGCA,"1.05 fold enrichment (6-mer frequency, TF over GST control)"
23,GGTTTT,"1.1 fold enrichment (6-mer frequency, TF over GST control)"

# Target: T2, ELF5 (Homo sapiens, UniProt Q9UKW6-2 1-255)
# T2 sequence: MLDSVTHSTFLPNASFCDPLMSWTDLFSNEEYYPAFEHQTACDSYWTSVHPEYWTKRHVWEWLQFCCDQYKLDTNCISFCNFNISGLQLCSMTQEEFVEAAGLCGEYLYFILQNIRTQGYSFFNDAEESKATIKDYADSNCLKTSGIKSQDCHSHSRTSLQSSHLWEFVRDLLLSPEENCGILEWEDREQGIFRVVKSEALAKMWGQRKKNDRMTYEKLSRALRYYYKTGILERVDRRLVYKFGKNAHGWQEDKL
# Assay: as above
# Conditions: protein: recombinant; tags: N-terminal GST; dsDNA, one strand shown
# Procedure, shortened: as §1
row,Sequence,binding signal
1,TGCTGC,"1.16 fold enrichment (6-mer frequency, TF over GST control)"
2,TTGGTC,"1.04 fold enrichment (6-mer frequency, TF over GST control)"
3,TTGCCG,"1.07 fold enrichment (6-mer frequency, TF over GST control)"
4,AGCAAC,"1.07 fold enrichment (6-mer frequency, TF over GST control)"
5,AAAGCG,"1.07 fold enrichment (6-mer frequency, TF over GST control)"
6,GGGTTC,"1.1 fold enrichment (6-mer frequency, TF over GST control)"
7,CATACG,"1.06 fold enrichment (6-mer frequency, TF over GST control)"
8,ATGCCG,"1.13 fold enrichment (6-mer frequency, TF over GST control)"
9,CCACCT,"1.09 fold enrichment (6-mer frequency, TF over GST control)"
10,CGCCCG,"1.16 fold enrichment (6-mer frequency, TF over GST control)"
11,TCAACA,"1 fold enrichment (6-mer frequency, TF over GST control)"
12,ACCACA,"1.09 fold enrichment (6-mer frequency, TF over GST control)"
13,GTCCCA,"1.12 fold enrichment (6-mer frequency, TF over GST control)"
14,TGGTGC,"1.02 fold enrichment (6-mer frequency, TF over GST control)"
15,ACATGG,"1.1 fold enrichment (6-mer frequency, TF over GST control)"
16,ATGGTG,"1.02 fold enrichment (6-mer frequency, TF over GST control)"
17,ACCACC,"1.07 fold enrichment (6-mer frequency, TF over GST control)"
18,TGCCAA,"1.1 fold enrichment (6-mer frequency, TF over GST control)"
19,GCTGCC,"1.09 fold enrichment (6-mer frequency, TF over GST control)"
20,CCGCTG,"1.03 fold enrichment (6-mer frequency, TF over GST control)"
21,ACGTTG,"1.02 fold enrichment (6-mer frequency, TF over GST control)"
22,CCATGC,"1.03 fold enrichment (6-mer frequency, TF over GST control)"
23,GTTGAT,"1.05 fold enrichment (6-mer frequency, TF over GST control)"
24,AAGGGT,"1.04 fold enrichment (6-mer frequency, TF over GST control)"
25,GTCTAC,"1.08 fold enrichment (6-mer frequency, TF over GST control)"
26,CATCGC,"1.03 fold enrichment (6-mer frequency, TF over GST control)"
27,AAGGCA,"1.05 fold enrichment (6-mer frequency, TF over GST control)"
28,GGTTTT,"1.12 fold enrichment (6-mer frequency, TF over GST control)"

# Target: T3, ETV3 (Homo sapiens, UniProt P41162-2 1-143)
# T3 sequence: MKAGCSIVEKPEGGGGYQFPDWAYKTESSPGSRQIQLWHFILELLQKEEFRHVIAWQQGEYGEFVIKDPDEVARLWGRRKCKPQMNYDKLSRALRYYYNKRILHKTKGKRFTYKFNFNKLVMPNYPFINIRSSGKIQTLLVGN
# Assay: as above
# Conditions: protein: recombinant; tags: N-terminal GST; dsDNA, one strand shown
# Procedure, shortened: as §1
row,Sequence,binding signal
1,TGGACC,"1.04 fold enrichment (6-mer frequency, TF over GST control)"
2,TGCTGC,"1.23 fold enrichment (6-mer frequency, TF over GST control)"
3,CCACAC,"1 fold enrichment (6-mer frequency, TF over GST control)"
4,CGGCCT,"1.18 fold enrichment (6-mer frequency, TF over GST control)"
5,GCCCAC,"1.09 fold enrichment (6-mer frequency, TF over GST control)"
6,TTGGTC,"1.05 fold enrichment (6-mer frequency, TF over GST control)"
7,TTGCCG,"1.1 fold enrichment (6-mer frequency, TF over GST control)"
8,TGGTCA,"1.01 fold enrichment (6-mer frequency, TF over GST control)"
9,AGCAAC,"1.04 fold enrichment (6-mer frequency, TF over GST control)"
10,AAAGCG,"1.14 fold enrichment (6-mer frequency, TF over GST control)"
11,GGGTTC,"1.1 fold enrichment (6-mer frequency, TF over GST control)"
12,CCGATG,"1.12 fold enrichment (6-mer frequency, TF over GST control)"
13,ATGCCG,"1.24 fold enrichment (6-mer frequency, TF over GST control)"
14,CCACCT,"1.08 fold enrichment (6-mer frequency, TF over GST control)"
15,GCGCGC,"1.02 fold enrichment (6-mer frequency, TF over GST control)"
16,CGCCCG,"1.3 fold enrichment (6-mer frequency, TF over GST control)"
17,TCAACA,"1.08 fold enrichment (6-mer frequency, TF over GST control)"
18,ACCACA,"1.02 fold enrichment (6-mer frequency, TF over GST control)"

row,Sequence,binding signal
1,GTCCCA,"1.07 fold enrichment (6-mer frequency, TF over GST control)"
2,TGGTGC,"1.17 fold enrichment (6-mer frequency, TF over GST control)"
3,ACATGG,"1.13 fold enrichment (6-mer frequency, TF over GST control)"
4,GTCTTG,"1 fold enrichment (6-mer frequency, TF over GST control)"
5,ATGGTG,"1.04 fold enrichment (6-mer frequency, TF over GST control)"
6,ACCACC,"1.08 fold enrichment (6-mer frequency, TF over GST control)"
7,TGCCAA,"1.13 fold enrichment (6-mer frequency, TF over GST control)"
8,GCTGCC,"1.12 fold enrichment (6-mer frequency, TF over GST control)"
9,GCCCCA,"1.06 fold enrichment (6-mer frequency, TF over GST control)"
10,CCGCTG,"1.08 fold enrichment (6-mer frequency, TF over GST control)"
11,ACGTTG,"1.11 fold enrichment (6-mer frequency, TF over GST control)"
12,CCATGC,"1.12 fold enrichment (6-mer frequency, TF over GST control)"
13,GTTGAT,"1.08 fold enrichment (6-mer frequency, TF over GST control)"
14,AAGGGT,"1.05 fold enrichment (6-mer frequency, TF over GST control)"
15,GTCTAC,"1.06 fold enrichment (6-mer frequency, TF over GST control)"
16,CATCGC,"1.1 fold enrichment (6-mer frequency, TF over GST control)"
17,AAGGCA,"1.07 fold enrichment (6-mer frequency, TF over GST control)"
18,GGTTTT,"1.14 fold enrichment (6-mer frequency, TF over GST control)"

# Target: ETV6 (Homo sapiens, UniProt P41212 1-452)
# Assay: as above
# Conditions: protein: recombinant; tags: N-terminal GST; dsDNA, one strand shown
# Procedure, shortened: as §1
# ETV6, sequence (P41212 whole entry): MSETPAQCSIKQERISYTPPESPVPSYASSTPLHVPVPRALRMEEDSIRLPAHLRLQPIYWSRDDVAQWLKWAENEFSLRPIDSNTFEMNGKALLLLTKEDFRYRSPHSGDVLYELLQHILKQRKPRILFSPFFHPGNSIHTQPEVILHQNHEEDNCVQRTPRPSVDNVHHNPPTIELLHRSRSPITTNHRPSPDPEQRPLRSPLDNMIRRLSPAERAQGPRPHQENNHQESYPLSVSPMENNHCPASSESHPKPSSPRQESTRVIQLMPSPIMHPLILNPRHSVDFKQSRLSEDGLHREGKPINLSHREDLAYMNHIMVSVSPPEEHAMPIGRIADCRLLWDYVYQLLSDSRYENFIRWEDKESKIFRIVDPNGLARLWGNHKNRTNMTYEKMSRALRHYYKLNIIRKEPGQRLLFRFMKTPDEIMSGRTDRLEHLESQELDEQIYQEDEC
row,Sequence,binding signal
1,TGGACC,"1.08 fold enrichment (6-mer frequency, TF over GST control)"
2,TGCTGC,"1.1 fold enrichment (6-mer frequency, TF over GST control)"
3,CCACAC,"1.02 fold enrichment (6-mer frequency, TF over GST control)"
4,GCCCAC,"1.05 fold enrichment (6-mer frequency, TF over GST control)"
5,TTGGTC,"1.06 fold enrichment (6-mer frequency, TF over GST control)"
6,TTGCCG,"1.08 fold enrichment (6-mer frequency, TF over GST control)"
7,TGGTCA,"1.04 fold enrichment (6-mer frequency, TF over GST control)"
8,AGCAAC,"1.06 fold enrichment (6-mer frequency, TF over GST control)"
9,AAAGCG,"1.1 fold enrichment (6-mer frequency, TF over GST control)"
10,CATACG,"1.01 fold enrichment (6-mer frequency, TF over GST control)"
11,ATGCCG,"1.15 fold enrichment (6-mer frequency, TF over GST control)"
12,CCACCT,"1.06 fold enrichment (6-mer frequency, TF over GST control)"
13,GCGCGC,"1.03 fold enrichment (6-mer frequency, TF over GST control)"
14,CGCCCG,"1.02 fold enrichment (6-mer frequency, TF over GST control)"
15,ACCACA,"1.08 fold enrichment (6-mer frequency, TF over GST control)"
16,GTCCCA,"1.03 fold enrichment (6-mer frequency, TF over GST control)"
17,ACATGG,"1.14 fold enrichment (6-mer frequency, TF over GST control)"
18,ATGGTG,"1.11 fold enrichment (6-mer frequency, TF over GST control)"
19,ACCACC,"1.09 fold enrichment (6-mer frequency, TF over GST control)"
20,TGCCAA,"1.08 fold enrichment (6-mer frequency, TF over GST control)"
21,GCTGCC,"1.13 fold enrichment (6-mer frequency, TF over GST control)"
22,GCCCCA,"1.03 fold enrichment (6-mer frequency, TF over GST control)"
23,CCGCTG,"1.11 fold enrichment (6-mer frequency, TF over GST control)"
24,ACGTTG,"1.11 fold enrichment (6-mer frequency, TF over GST control)"
25,CCATGC,"1.12 fold enrichment (6-mer frequency, TF over GST control)"
26,GTCTAC,"1 fold enrichment (6-mer frequency, TF over GST control)"
27,CATCGC,"1.02 fold enrichment (6-mer frequency, TF over GST control)"
28,AAGGCA,"1.03 fold enrichment (6-mer frequency, TF over GST control)"
29,GGTTTT,"1.05 fold enrichment (6-mer frequency, TF over GST control)"

# Reference: publication PMC7862700, “An all-to-all approach to the identification of sequence-specific readers for epigenetic DNA modifications on cytosine”
